D2 ag-1 – D2 dopamine receptor (human) agonism. P14416. HEK293 T-REx D2 cells, calcium flux agonist mode. AID 485358. 340,000 tested, 0.53% active. activation, % at 2 µM;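 active = activation over 3 SD above normal in the single-dose calcium agonist read, cut at about 30% in these data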
Target sequence (P14416 whole entry, looked up): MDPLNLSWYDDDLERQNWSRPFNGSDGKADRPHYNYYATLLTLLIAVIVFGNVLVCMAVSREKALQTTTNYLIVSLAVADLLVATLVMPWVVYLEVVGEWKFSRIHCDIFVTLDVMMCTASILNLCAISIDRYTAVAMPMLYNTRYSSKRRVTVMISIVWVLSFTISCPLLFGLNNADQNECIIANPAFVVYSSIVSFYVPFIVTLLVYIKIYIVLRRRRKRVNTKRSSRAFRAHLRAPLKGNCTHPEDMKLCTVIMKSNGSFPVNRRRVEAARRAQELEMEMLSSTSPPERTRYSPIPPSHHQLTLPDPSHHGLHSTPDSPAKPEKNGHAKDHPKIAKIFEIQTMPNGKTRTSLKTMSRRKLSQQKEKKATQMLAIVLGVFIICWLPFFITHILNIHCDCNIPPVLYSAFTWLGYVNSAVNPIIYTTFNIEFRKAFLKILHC
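HEK293 Trex D2 cells, tetracycline-induced, o/n 30 C 5% CO2; no-wash Ca dye, RT 30–90 min; 10-cycle baseline, 23 nl cpd added, kinetic Ca read 180 s; agonist hits = positive Ca response.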
D2 PAM-1 – positive allosteric modulators of human D2 dopamine receptor. 360,000 tested, 0.23% active. potentiation, % (test concentration not listed). DiscoveRx D2 beta-arrestin cells, luminescence, 90 min; 100% = 57 uM dopamine signal. P14416; in the data active = potentiation above about 50%; inconclusive = mostly about 30% to 49%
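PathHunter D2 cells, attached overnight at 37 deg C, received compound in DMSO plus dopamine at EC20 (50 nM final) for 90 min at 37 deg C. Beta-arrestin recruitment was read as luminescence after 1 h with detection reagent at ambient temperature.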
D2 PAM-2 – D2 dopamine receptor (human) potentiation; potentiation, % at 10 µM; P14416; HEK293 T-REx D2, calcium flux, EC20 dopamine potentiation; AID 485347; 340,000 tested, 0.34% active;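 active = potentiation over 3 SD above the plate norm, cut at about 30% in these data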
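Potentiation of an EC20 dopamine calcium response is measured in a force-coupled, tetracycline-inducible Hek293 Trex D2 line. Compound-only kinetic reads over 180 s flag agonists before dopamine addition.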
D2 antag – antagonists of human D2 dopamine receptor. P14416. HEK293 TREx D2 cells, calcium flux, dopamine EC80. inhibition, % at 10 µM. 340,000 tested, 2% active. AID 485344; in the data active = inhibition above about 30%; inactive = below that, where a call was filed
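Inhibition of EC80 dopamine-driven calcium flux, recorded kinetically, defines activity here; cells are a tetracycline-induced HEK293 T-REx line expressing force-coupled D2.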
D2 ag-2 – activates the human D2 dopamine receptor. P14416. DiscoveRx PathHunter D2 beta-arrestin, luminescence, 90 min; 100% = 57 uM dopamine signal. activation, % (no concentration beside the values). 360,000 tested, 0.084% active. AID 624465; in the data active = activation above about 40%; inconclusive = between about 15% and that limit
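DiscoveRx PathHunter D2 beta-arrestin cells (2,100/well) attached overnight, then compound-stimulated 90 min at 37 C in HBSS/10 mM HEPES/0.1% Tween-20 buffer; beta-galactosidase complementation read by luminescence after 1 h at ambient temperature. Dopamine 57 uM final (EC100) as control.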
D3 ag – confirmation of human D3 dopamine receptor agonists, beta-arrestin; Potency, µM (top dose mostly 76.9 µM), most hits filed as activators; DiscoveRx D3 beta-arrestin cells, luminescence, 90 min; shares compounds with D2 ag-1; 2,300 tested, 4% active; note: nearly all actives have a fitted effect of over 70% in size
D2 ag-3 – counter-screen for D3 agonists: human D2 dopamine receptor agonism; 2,300 tested, 5.9% active; Potency, µM (series often up to 76.9 µM), most hits filed as activators; AID 720507; DiscoveRx PathHunter D2 beta-arrestin, luminescence, 90 min; response scale: percent relative to full dopamine signal; shares compounds with D2 ag-1; note: nearly all actives have a fitted effect of over 70% in size
Hits are given with their value; . = inactive; ? = inconclusive; / = no result shown; ! = a repeat was not active. In the library only some 2.4% were active in any assay of this set; here they are far more common. Unless noted, calls come from the whole dose curve; as a rule, active = well fitted activation curve with a large enough effect; inconclusive = small, poorly fitted or top-dose-only effect; inactive = flat fitted curve, though single readings scatter.

SMILES	D2 ag-1	D2 PAM-1	D2 PAM-2	D2 antag	D2 ag-2	D3 ag	D2 ag-3
CN(Cc1ccccc1)CC(O)COc1ccc(CNCCOc2cccnc2)cc1 (stereo not given)	55.7	.	.	82.9	?	1.41µM	.
COCCOCC(O)CN1CCN(c2ccccc2)CC1 (stereo not given)	84	.	.	59	.	.	.
COc1ccc(-n2nc([N+](=O)[O-])c(=NCc3ccco3)n2O)cc1	.	?	.	.	?	/	/
COc1cccc(NC(=O)CN(C)C(=O)Cc2ccc3c(c2)OCCO3)c1	.	.	.	.	.	.	.
O=C(c1ccco1)N1CCCN(C(=O)c2ccco2)CC1	.	.	.	.	.	/	/
O=[N+]([O-])c1ccc(Cl)c(CN2CCN(c3ncccn3)CC2)c1	.	.	.	33.2	.	.	.
CC(OC(=O)Cn1cnc2ccccc2c1=O)C(=O)NCc1ccccc1 (stereo not given)	49	.	.	.	.	.	.
COc1ccccc1Nc1nc(N)nc(CN2CCN(c3ccccc3F)CC2)n1	.	.	.	.	.	/	/
COc1cc2ccccc2cc1C(=O)N1CCN(c2nc3c(F)cc(F)cc3s2)CC1	/	/	.	/	/	/	/
CN(CCNC(=O)c1ccc(CS(=O)(=O)c2c(Cl)cccc2Cl)o1)CCc1ccccc1	30.7	.	.	.	.	.	.
COc1ccc(C(=O)N2CCN(C3CCC(c4ccccc4)CC3)CC2)cc1OC (stereo not given)	.	.	.	.	.	/	/
CCC(=O)NNc1ncnc2c1cnn2C	.	.	.	47.6	.	.	.
COc1ccccc1NC(=O)CSc1oc(-c2ccc(F)cc2)nc1S(=O)(=O)c1ccc(Br)cc1	/	/	.	/	/	/	/
Cc1nnc(N2C(=O)C(O)=C(C(=O)c3ccco3)C2c2ccc(F)cc2)s1 (stereo not given)	.	.	.	.	.	.	.
O=C(c1ccco1)N1CCN(CCCCOc2ccc(F)cc2)CC1	/	.	/	/	?	1µM	?
CCc1nn(CC(=O)NCCOC)c(=O)c2cc3cc(F)ccc3n12	.	/	.	/	/	/	/
CC(=O)Nc1cc(NC(C)=O)c2nc(N)sc2c1	.	.	.	.	.	.	.
CCOC(=O)C1CCN(Cc2cnc(Oc3ccc(N)cc3)s2)CC1	76.2	.	.	67.1	?	.	?
O=C(O)C1CCCCC1C(=O)N1CC=C(c2ccccc2)CC1 (stereo not given)	34.2	.	.	.	?	.	.
Cc1oc(-c2cccc(Br)c2)nc1Cn1c(=O)cc(-c2ccccc2)c2c(C)nn(C)c21	.	/	.	/	/	/	/
COc1ccc(Cc2nnc(SCC(=O)c3ccccc3)o2)cc1	.	.	.	.	.	/	/
CCOC(=O)Nc1ccc(S(=O)(=O)Nc2nccc(C)n2)cc1	50	.	.	.	.	.	.
CS(=O)(=O)N(CCCC(=O)N1CCCCCC1)c1cccc(Cl)c1	.	.	.	.	.	.	.
Cc1nn(-c2ccc(F)cc2)c(-n2cccc2)c1C(=O)NCCCN1CCN(c2ccccc2F)CC1	.	/	.	/	/	/	/
CC(C)SCCCCOc1ccc2ccccc2c1	.	.	.	.	.	.	.
SMILES	D2 ag-1	D2 PAM-1	D2 PAM-2	D2 antag	D2 ag-2	D3 ag	D2 ag-3
COCCCn1c(=O)c2sccc2n2c(CCCC(=O)NC3CCC(C)CC3)nnc12 (stereo not given)	.	/	.	/	/	/	/
O=C(Nc1ccccc1)c1cc(-n2cnnc2)ccc1Cl	/	.	/	/	.	/	/
O=C(COc1ccccc1)Nc1nnc(S(=O)(=O)N2CCCCCC2)s1	50!	.	.	.	.	.	.
COC(=O)c1ccc(NC(=O)CN2CCN(c3ccccc3)CC2)cc1	71.3	.	.	95.0	?	.	?
O=C(CN1CCN(c2ccccn2)CC1)Nc1cccc(S(=O)(=O)N2CCCC2)c1	59.9	.	.	60.1	.	?	28.2µM
Cc1cc(Cl)ccc1NS(=O)(=O)c1c(C(=O)N2CCC(C)CC2)c(C)n(C)c1C	.	/	.	/	/	/	/
Cc1cccc(NC(=O)Cn2nc3c4ccccc4n(Cc4ccccc4)cc-3c2=O)c1	.	/	.	/	/	/	/
COc1cccc(CN2CCN(c3ncccn3)CC2)c1OC	81.3	.	.	60.3	?	.	?
O=C(O)CN1C(c2ccccc2O)Nc2ccc(Br)cc2C1c1ccccc1 (stereo not given)	.	.	.	.	.	/	/
Cc1ccc(N2C(N)=C(C#N)C3(C(=O)N(C)c4ccccc43)C3=C2CC(C)(C)CC3=O)cc1Cl (stereo not given)	.	.	.	.	.	/	/
CCC(=O)N1c2ccc(S(=O)(=O)N3CCN(CC)CC3)cc2CC1C (stereo not given)	47.6	.	.	38.6	.	.	.
O=C(c1cccn1-c1nnc(N2CCCC2)s1)N1CCN(c2ccc(Cl)cc2)CC1	.	/	.	/	/	/	/
C=CCc1cc(C)ccc1OCC(O)CN1CCN(c2ccccc2)CC1 (stereo not given)	61.9	.	.	79.9	.	0.631µM	.
CN(C(=O)CSc1nc2ccc(NC(=O)c3cccs3)cc2s1)c1ccccc1	.	/	.	/	/	/	/
COc1cccc(C2CC(c3ccccc3Cl)n3nc(N)nc3N2)c1 (stereo not given)	70.6	.	.	.	.	.	.
O=C(c1ccccc1)N1CCN(Cc2cccc(Oc3ccccc3)c2)CC1	49	.	.	.	.	.	.
NC[C@H](Cc1ccccc1)NCCCCC1CCCCC1	33	.	.	.	.	.	.
COc1ccc(NC(=O)CSc2nc3c(c(=O)[nH]2)CCC3)cc1	.	/	.	/	/	/	/
O=C(CSc1nccn1Cc1ccc(Cl)cc1)Nc1ccc2c(c1)OCO2	.	/	.	/	/	/	/
O=[N+]([O-])c1cccc(CN2CCN(c3ncccn3)CC2)c1	75	.	.	.	?	.	?
O=C(CC1SC(N2CCCC2)=NC1=O)Nc1ccc(C(=O)NCCOc2ccccc2F)cc1 (stereo not given)	66	.	.	52	.	?	.
CCOc1ccc(-c2nnc(SCC(=O)Nc3cc(F)ccc3F)o2)cc1	.	/	.	/	/	/	/
Fc1ccc(CN2CCN(c3ncccn3)CC2)c(F)c1	95	.	.	79	60	?	16µM

Screening data as filed in PubChem.
